# Inconclusive results are not listed. Calls of active or inactive are those of the source. Calls follow the shape of the dose curve; as a rule, active = well fitted inhibition curve with a large enough effect; inconclusive = small, poorly fitted or top-dose-only effect; inactive = flat fitted curve, though single readings scatter.
# Target: Phospholipid hydroperoxide glutathione peroxidase GPX4 (Homo sapiens) (UniProt P36969)
# Experiment: Primary qHTS Assay for Inhibitors of Recombinant Selenoprotein Glutathione Peroxidase 4 (GPX4) (AID 1845192); also: nearly all actives have a fitted effect of over 65% in size
# Details: recombinant GPX4, GR-coupled NADPH fluorescence, 15 min; series mostly up to 50 µM; activity change, negative = inhibition: at the top concentration
# From the text: Assay Provider: Elias S.J. Arner MD PhD.
# Department of Medical Biochemistry and Biophysics
# Karolinska Institutet, Solna, Stockholm, Sweden
# Selenoprotein glutathione peroxidases (GPX), like the ubiquitously expressed GPX1 and the ferroptosis modulator GPX4, enact their antioxidant activities by reducing hydroperoxides using glutathione. […] GPX1 and GPX4 inhibitors have thus shown promise as anti-cancer agents. Existing inhibitors are often promiscuous, or modulate GPX activity only indirectly, so novel direct inhibitors identified through screening against GPX1 and GPX4 could be valuable. Here, we developed optimized glutathione reductase (GR)-coupled GPX assays for the biochemical high-throughput screen (HTS) of almost 12,000 compounds with known mechanisms of action. Initial hits were triaged using a GR counter-screen, assessed for isoform specificity using a separate GPX2 assay, and were assessed for general selenocysteine-targeting activity using a thioredoxin reductase (TXNRD1) assay. With this suite of assays, we identified novel GPX1/GPX2- and GPX4-specific inhibitors and can here present a validated pipeline for future discovery research for selenoprotein-targeting agents.
# SEQUENCE No. (e.g., 1, 2, 3, etc.); […] (e.g., Cells, Incubation, Reagent, etc.); VALUE; DESCRIPTION.
# 1; Reagent 1; 3 uL; 333.33 nM GPx4 enzyme or no enzyme control in 1536-well, black, solid Greiner assay plate.
# 2; Compound; 25 nL; Kalypsis pin tool (Wako USA) equipped with a 1536-well pin head.
# 3; Incubation; 30 min; room temperature.
# 4; Reagent 2; 1 uL; 500 nM GR, 5 mM GSH, 2.5 mM NADPH solution
# 5; Reagent 3; 1 uL; 2.5 mM CHP in 50% EtOH.
# 6; Detection; Fluorescence; ViewLux microplate reader, excitation 340 nm and emission 450 nm.
# 7; Incubation; 15 min; room temperature.
# 8; Detection; Fluorescence; ViewLux microplate reader, excitation 340 nm and emission 450 nm.
# NOTES (numbers refer to Sequence numbers above)
# 1. 3 µL of 333.33 nM GPX4 and 0.016% BSA in assay buffer (50 mM Tris-HCl, 2 mM EDTA (pH 7.5), 150 mM NaCl) was added to columns 3-48 of 1536-well plates using a BioRAPTR Flying Reagent Dispenser (Let's Go Robotics (LGR), Carlsbad, CA). A no-enzyme control (0.01% BSA in TES assay buffer) was added to columns 1-2.
# 2. 25 nL, library and DMSO controls were added to each well with a pin tool (Kalypsys).
# 3. The assay plates were incubated for 30 minutes at room temperature.
# 4. 1 µL of master mix (500 nM glutathione reductase (GR), 5 mM reduced glutathione (GSH), 2.5 mM NADPH in assay buffer) was added.
# 5. 1 µL of cumene hydroperoxide (CHP) ([2.5 mM] in 50% EtOH) was then added within 5 minutes to initiate the reaction. Final concentrations were: 200 nM GPX4, 1 mM GSH, 0.5 mM CHP, 0.5 mM NADPH, 100 nM GR, 0.01% BSA.
# 6. Initial fluorescence readout (t=0) at 340/450 nm was measured using a ViewLux multimodal detector (PerkinElmer, Waltham, MA).
# 8. Endpoint fluorescence readout (t=15) at 340/450 nm was measured 15 min after room temperature incubation.
# % is scaled to controls: 0 for no effect and ±100 for the full control effect; potency is read from the fitted curve at half-maximal effect.
# Chain of Phospholipid hydroperoxide glutathione peroxidase GPX4 (Homo sapiens) (P36969 whole entry, looked up): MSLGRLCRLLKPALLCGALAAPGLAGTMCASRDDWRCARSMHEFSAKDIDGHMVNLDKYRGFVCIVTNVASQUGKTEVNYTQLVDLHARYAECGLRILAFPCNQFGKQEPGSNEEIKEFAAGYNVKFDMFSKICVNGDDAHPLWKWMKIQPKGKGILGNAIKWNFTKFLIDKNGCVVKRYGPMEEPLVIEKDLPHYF
Structure (SMILES),"activity change, negative = inhibition",Potency,outcome
NCCNc1ccc(NCCN)c2c1C(=O)c1ccncc1C2=O,-15.3% (inactive),,
Nc1cc(C(F)(F)F)c(-c2nc(N3CCOCC3)nc(N3CCOCC3)n2)cn1,-6.22% (inactive),,
CCn1c(N)c(C(=O)NC)c(=O)c2ccc(C#C[C@@](C)(O)COC)nc21,-7.89% (inactive),,
Cc1ncc(NC(=O)c2cccc(C(F)(F)F)c2)cc1-c1cnc(OC2CCOCC2)c(N2CCOCC2)c1,-6.67% (inactive),,
O=C(NO)C1(CS(=O)(=O)c2ccc(Oc3ccc(Cl)cc3)cc2)CCOCC1,-1.32% (inactive),,
CC[C@H](C)[C@@H]([C@@H](CC(=O)N1CCC[C@H]1[C@H](OC)[C@@H](C)C(=O)N[C@@H](Cc1ccccc1)c1nccs1)OC)N(C)C(=O)[C@@H](NC(=O)[C@H](C(C)C)N(C)C)C(C)C,3.52% (inactive),,
C=CC(=O)N1CC[C@@H](Oc2nc(Nc3ccc(N4CCC(N5CCN(C)CC5)CC4)cc3)c(C(N)=O)nc2CC)C1,-8.73% [at 27.8 µM] (inactive),,
COc1ccc(-c2ccc3c(N4CCOC[C@@H]4C)nc(N4CCOC[C@@H]4C)nc3n2)cc1CO,,16.1 µM (active),
Nc1nc2cc(-c3ccc4ncc(C(=O)N5CCOCC5)n4c3)ccc2o1,-5.39% (inactive),,
NC(=O)c1cc(F)cc2c1C(=O)N(C1CCN(C3CCC(F)(F)CC3)CC1)C2,-2.95% (inactive),,
CC[C@@H]1[C@H](F)C(=O)N[C@@H]1COc1nccc2cc(C(N)=O)c(OC)cc12,,18 µM (active),
C=CC1=C(C(=O)O)N2C(=O)[C@@H](NC(=O)/C(=N\OCC(=O)O)c3csc(N)n3)[C@H]2SC1,,,inactive
CC(C)(C)C[C@H]1N[C@@H](C(=O)NC2CCC(O)CC2)[C@H](c2cccc(Cl)c2F)[C@@]12C(=O)Nc1cc(Cl)ccc12 (stereo not given in full),-16% (inactive),,
[2H]C([2H])([2H])C(O)([C@@H](C)/C=C/[C@@H](C)[C@H]1CC[C@H]2/C(=C/C=C3C[C@@H](O)C[C@H](O)C3)CCC[C@]12C)C([2H])([2H])[2H],,inactive,
C=CC(=O)Nc1ccc(F)c(-c2ncnc3[nH]cc(C(=O)OCC)c23)c1,,,inactive
CCCCCCCCC=CCCCCCCCC(=O)NCCOC(=O)CC(C(=O)O)S(=O)(=O)O (stereo not given),-1.07% (inactive),,
C/C(=C\c1csc(C)n1)[C@@H]1C[C@@H]2O[C@]2(C)CCC[C@H](C)[C@H](O)[C@@H](C)C(=O)C(C)(C)[C@@H](O)CC(=O)N1,,inactive,
COc1ccc(S(=O)(=O)Nc2cc(-c3csc(C#N)c3)ccc2C)cc1,-3.64% (inactive),,
C[C@H](NC(=O)c1c(N)nn2cccnc12)c1cc2cccc(C#Cc3cnn(C)c3)c2c(=O)n1-c1ccccc1,-25.2% [at 27.8 µM] (inactive),,
N#Cc1ccc(Cn2cncc2CN2CCN(c3cccc(Cl)c3)C(=O)C2)cc1,2.98% (inactive),,

Structure (SMILES),"activity change, negative = inhibition",Potency,outcome
Cc1cc(OCCCc2c3n(c4c(-c5c(C)nn(C)c5C)c(Cl)ccc24)[C@H](C)CN(c2cn(C)c4ccc(C(=O)O)cc24)C3=O)cc(C)c1Cl,,3.21 µM (active),
CCC[C@H](NC(=O)[C@@H]1[C@H]2CCC[C@H]2CN1C(=O)[C@@H](NC(=O)[C@@H](NC(=O)c1cnccn1)C1CCCCC1)C(C)(C)C)C(=O)C(=O)NC1CC1,-9.86% (inactive),,
Nc1nc(NC2CC2)c2ncn([C@H]3C=C[C@@H](CO)C3)c2n1,,,inactive
O=C(NO)c1cnc(NC2(c3ccccc3)CC2)nc1,2.13% (inactive),,
CNC(=O)CCc1cc(-c2ccc(-c3ccc(C(F)(F)F)cc3)cc2)n(-c2ccc(N3CCNCC3)cc2)n1,1.39% (inactive),,
C=CC(=O)N[C@H]1CN(c2nc(Nc3cn(C)nc3OC)c3ncn(C)c3n2)C[C@@H]1F,,,inactive
C/C=C/C/C=C/CCC(=O)[C@H]1O[C@H]1C(N)=O,,,inactive
N#Cc1cc2cc(CN3CCC(Nc4ncnc5sc(CC(F)(F)F)cc45)CC3)c(O)cc2n1Cc1cn[nH]c1,-24.2% (inactive),,
COc1ccc(C=CC(=O)O)cc1,-8.32% (inactive),,
CC(C)(C)S(=O)(=O)c1ccc2nccc(Nc3n[nH]c4ccc(F)cc34)c2c1,-8.32% (inactive),,
COc1ccc2c(c1)[C@]1(C[C@H]1c1ccc3c(/C=C/c4ccc(CN5C[C@@H](C)O[C@@H](C)C5)cc4)n[nH]c3c1)C(=O)N2,-18.4% (inactive),,
CC(=O)O/N=C1/C(c2c(O)[nH]c3cc(Br)ccc23)=Nc2ccccc21,-12.7% (inactive),,
CCN(CC)C(=O)[C@]1(c2ccccc2)C[C@H]1CN,-7.02% (inactive),,
CC(C)[C@H](N)C(=O)O,-8.59% (inactive),,
CC1=C(c2ccc(O)cc2)[C@H](c2ccc(OCCN3CCCCC3)cc2)Oc2cc(O)ccc21,-14.1% (inactive),,
CC1=C2C[C@H]3[C@@H](CC[C@@H]4C[C@H](NS(C)(=O)=O)CC[C@@]43C)[C@@H]2CC[C@@]2(C1)O[C@@H]1C[C@H](C)CN[C@H]1[C@H]2C,,,inactive
Nc1ncccc1-c1nc2ccc(-c3ccccc3)nc2n1-c1ccc(C2(N)CCC2)cc1,,22.7 µM (active),
COc1ccc(S(=O)(=O)N2CCc3cccc(-c4ccncc4)c32)cc1,,,inactive
N[C@@H]1CCCCN(c2c(F)cc3c(=O)c(C(=O)O)cn(C4CC4)c3c2Cl)C1,-0.427% (inactive),,
O=C(O)[C@@H]1CCCN1,,,inactive

# Reference: PubChem BioAssay (NCATS)
